Source: PubChem BioAssay (several laboratories)
D1 mod: D1 CRE-luciferase signal change, two-sided – cell-based, HEK293 D1, dopamine EC30, D1 allosteric modulator project, primary screen | dopamine EC30 potentiation; actives deviate in either direction | B-score at 10 µM | 58,000 compounds, 5.9% hits;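 active = luminescence count or its row- and column-corrected plate score outside the 99.7% band of the plate's sample wells, on either side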
hDAT+cocaine: changed hDAT dopamine uptake under cocaine IC80, either direction, primary screen, cocaine antagonist project, cell-based, LLC-PK1 hDAT, [14C]-dopamine uptake, MLSMR; B-score at 10 µM; LLC-PK1 hDAT cells, [14C]-dopamine uptake with cocaine IC80; actives deviate in either direction; 110,000 compounds, 1.3% hits;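 active = Z score or B-score, a plate-position-corrected score, falls beyond the plate's 99.7% confidence bounds, in either direction; inactive = both scores lie inside the 99.7% bounds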
Target sequence (Q01959 whole entry, looked up): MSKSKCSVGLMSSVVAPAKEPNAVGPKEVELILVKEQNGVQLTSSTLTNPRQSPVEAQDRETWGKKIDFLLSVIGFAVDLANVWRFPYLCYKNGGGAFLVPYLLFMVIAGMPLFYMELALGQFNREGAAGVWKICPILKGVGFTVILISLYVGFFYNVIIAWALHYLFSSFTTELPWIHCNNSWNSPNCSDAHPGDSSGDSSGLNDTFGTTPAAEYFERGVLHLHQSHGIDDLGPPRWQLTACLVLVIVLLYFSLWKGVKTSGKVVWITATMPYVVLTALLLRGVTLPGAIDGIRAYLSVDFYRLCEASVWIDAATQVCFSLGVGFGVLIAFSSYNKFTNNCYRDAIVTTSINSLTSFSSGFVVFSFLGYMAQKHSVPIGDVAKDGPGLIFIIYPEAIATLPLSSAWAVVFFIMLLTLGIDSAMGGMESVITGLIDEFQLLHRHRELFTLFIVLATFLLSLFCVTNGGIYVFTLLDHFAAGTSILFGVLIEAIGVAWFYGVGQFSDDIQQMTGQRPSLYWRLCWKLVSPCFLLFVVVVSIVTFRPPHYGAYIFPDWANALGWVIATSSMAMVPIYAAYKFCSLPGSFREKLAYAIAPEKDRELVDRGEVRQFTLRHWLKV
EphB4 antag: EphB4-ephrin-B2 interaction antagonists, primary screen, biochemical, TNYL-RAW peptide probe, fluorescence polarization; EphB4 LBD / TNYL-RAW-Alexa532 peptide; inhibition, % at 7 µM; 97,000 compounds, 0.15% hits; AID 720, 2007;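 active = inhibition above the screen-wide mean inhibition plus 3 SD, cut at about 15% in these data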
D1 PAM confirm: D1 receptor positive allosteric modulators, retest, confirmation, cell-based, HEK293 D1, CRE-luciferase, duplicate; shares compounds with D1 mod; dopamine EC30 potentiation; hits give high values; luminescence at 10 µM; 2,200 compounds, 88% hits; AID 642, 2007;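 active = luminescence in either of two replicates above the same-plate mean plus 3 SD of the low-dose dopamine control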
D1 ag no DA: D1 receptor agonism without dopamine, confirmation, mechanism study for D1 allosteric modulator project, cell-based, HEK293 D1, CRE-luciferase, secondary assay 1; luminescence at 10 µM; shares compounds with D1 mod; luminescence, no dopamine; hits give high values; 1,900 compounds, 0.8% hits; in the data active = luminescence above about 3900
Isoprot counter: counter-screen for D1 modulators: isoproterenol response in HEK293 cells | shares compounds with D1 mod | HEK293 D1 CRE-luciferase, isoproterenol EC30 counter-screen | calls only at 10 µM | 2,200 compounds, 63% hits;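 active = luminescence in either replicate above plate mean of wells with a partly effective reference agonist dose plus 3 SD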;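 note: isoproterenol raises cAMP through native beta-adrenoceptor Gs so signal bypasses D1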
Numbers stand for hits; . = inactive; / = no result shown; + = active, no number. This excerpt belongs to a sample that is enriched for hits.

SMILES | D1 mod | hDAT+cocaine | EphB4 antag | D1 PAM confirm | D1 ag no DA | Isoprot counter
CCC(=O)c1c(O)n(C2CCCCCC2)c(=O)[nH]c1=O | . | . | . | / | / | /
COC(=O)c1c(C)n(Cc2ccco2)c2ccc(O)cc12 | / | . | . | / | / | /
CN1C(=O)c2ccccc2NC(=O)C1Cc1ccccc1 (stereo not given) | / | . | / | / | / | /
CC1(C)C[C@H]2C=C(C=O)[C@]3(C=O)C[C@]3(C)[C@H]2C1 | / | . | / | / | / | /
O=c1[nH]c(=O)n(CCc2ccc(F)cc2)c(O)c1C=NCCCN1CCOCC1 | 12 | . | . | . | . | .
CCC(=NCCCN(CC)CC)c1c(O)n(C2CCCCC2)c(=O)[nH]c1=O | . | . | . | / | / | /
COC(=O)CSC1=NN1c1cc(C)nc(N)n1 | / | . | / | / | / | /
Cc1ccc(Cc2c(C)nc3nc(SCC(=O)N4CCC5(CC4)OCCO5)nn3c2C)cc1 | / | . | . | / | / | /
CC(=NCc1cccnc1)c1c(O)n(-c2ccc(C)cc2)c(=O)[nH]c1=O | . | . | . | / | / | /
CC(=NCc1cccnc1)c1c(O)n(C2CCCCC2)c(=O)[nH]c1=O | 6 | . | . | 9208 | . | +
COC(=O)C1=C(c2cccc(OC)c2OC)C[C@@H]2CC[C@H]1N2C(=O)N1CCOCC1 | / | . | / | / | / | /
CC[C@@H](CO)C1CC2NC3CC4(c5ccccc5N(C)[C@@H]24)C(O)C31 (stereo not given in full) | / | . | / | / | / | /
CCCCc1nc2ccccc2c(=O)n1-c1ccccc1[N+](=O)[O-] | / | . | . | / | / | /
Cc1nc2ncnn2c(C)c1CCC(=O)N1CCC2(CC1)OCCO2 | 2.8 | . | . | . | . | .
CCCNC(=O)N1[C@H]2CC[C@@H]1C(C(=O)OC)=C(c1cccc(OC)c1OC)C2 | / | . | / | / | / | /
CCC(=NCc1cccnc1)c1c(O)n(C2CCCCC2)c(=O)[nH]c1=O | 15 | . | . | 9572 | . | +
O=c1[nH]c(=O)n(Cc2ccc(F)cc2)c(O)c1C=NCCCN1CCOCC1 | . | . | . | / | / | /
CCOC(=O)c1c(C)n(Cc2ccco2)c2ccc(OC)cc12 | 3.9 | . | . | . | . | .
CCCCc1nc2ccccc2c(=O)n1-c1ccc(O)cc1 | 3.7 | . | . | 8012 | . | +
Cc1nc2cc(-c3ccccc3)nn2c(C)c1CCC(=O)N1CCC2(CC1)OCCO2 | . | . | / | / | / | /
COC(=O)C1=C(c2ccccc2)C[C@@H]2CC[C@H]1N2C(=O)N1CCC(C)CC1 | / | . | / | / | / | /
Cc1[nH]c2c(C(F)(F)F)cccc2c1CCN | 7.8 | . | / | . | / | .
Cc1n[nH]c(C)c1CCN | . | . | . | / | / | /
CCCN(CCC)C1Cc2cc(OC)c(OC)cc2C1 | / | . | / | / | / | /
Cc1cc(NC(=O)COC(=O)c2c(C)nn(Cc3ccccc3)c2C)no1 | / | . | . | / | / | /
SMILES | D1 mod | hDAT+cocaine | EphB4 antag | D1 PAM confirm | D1 ag no DA | Isoprot counter
CC(=NCc1ccco1)c1c(O)n(Cc2ccccc2)c(=O)[nH]c1=O | 4.5 | . | . | 10196 | . | +
CCC(=NCc1ccco1)c1c(O)n(C2CCCCC2)c(=O)[nH]c1=O | 14 | . | . | 16640 | . | +
COc1ccn(C)c(=O)c1C#N | / | . | / | / | / | /
C=C(C=O)C[C@@H]1C[C@H](O)C2OC3C[C@]4(C)OC5/C=C\CC6OC7C(CC=CCC6OC5CCCC4OC3CC2O1)OC1CC2OC3CC(=O)OC3C[C@@H](C)C[C@@]2(C)OC1C[C@@H]7C (stereo not given in full) | / | . | / | / | / | /
C=C1C(=O)[C@@]23C[C@H]4[C@@H]5[C@@]6(C)CCC[C@@]57[C@@H]2[C@@H](O)[C@@H]1C[C@H]3[C@H]7N4C6 | / | . | / | / | / | /
CC(=NCCCO)c1c(O)n(Cc2ccccc2)c(=O)[nH]c1=O | . | . | . | / | / | /
C=C(C)[C@H]1CN[C@H](C(=O)O)[C@H]1CC(=O)O | / | . | / | / | / | /
Cc1nc2c(-c3ccc(F)cc3)c(C)nn2c(C)c1CCC(=O)N1CCC2(CC1)OCCO2 | 6.1 | . | / | 7792 | . | +
Cc1ccc(-n2nc(C)cc2NC(=O)COc2cc(C)cc3oc(=O)c4c(c23)CCC4)cc1 | / | . | . | / | / | /
